Compounds with a hit are over-represented: about 4.1% of the library has one in this group of screens.
PglD DTNB = PglD (C. jejuni) enzyme inhibition | 360,000 compounds, 0.098% hits | AID 602405 | purified PglD enzyme, DTNB colorimetric CoA detection | inhibition, % at 12.5 µM; in the data active = inhibition above about 16%, passing the limit was not always enough
NSD2 inh = NSD2 (human) methyltransferase inhibition. O96028. NSD2 peptide methylation, AlphaScreen, 120 min. inhibition, % at 12.5 µM. 310,000 compounds, 0.54% hits. AID 743445; in the data active = inhibition above about 50%
Target sequence (O96028 whole entry, looked up): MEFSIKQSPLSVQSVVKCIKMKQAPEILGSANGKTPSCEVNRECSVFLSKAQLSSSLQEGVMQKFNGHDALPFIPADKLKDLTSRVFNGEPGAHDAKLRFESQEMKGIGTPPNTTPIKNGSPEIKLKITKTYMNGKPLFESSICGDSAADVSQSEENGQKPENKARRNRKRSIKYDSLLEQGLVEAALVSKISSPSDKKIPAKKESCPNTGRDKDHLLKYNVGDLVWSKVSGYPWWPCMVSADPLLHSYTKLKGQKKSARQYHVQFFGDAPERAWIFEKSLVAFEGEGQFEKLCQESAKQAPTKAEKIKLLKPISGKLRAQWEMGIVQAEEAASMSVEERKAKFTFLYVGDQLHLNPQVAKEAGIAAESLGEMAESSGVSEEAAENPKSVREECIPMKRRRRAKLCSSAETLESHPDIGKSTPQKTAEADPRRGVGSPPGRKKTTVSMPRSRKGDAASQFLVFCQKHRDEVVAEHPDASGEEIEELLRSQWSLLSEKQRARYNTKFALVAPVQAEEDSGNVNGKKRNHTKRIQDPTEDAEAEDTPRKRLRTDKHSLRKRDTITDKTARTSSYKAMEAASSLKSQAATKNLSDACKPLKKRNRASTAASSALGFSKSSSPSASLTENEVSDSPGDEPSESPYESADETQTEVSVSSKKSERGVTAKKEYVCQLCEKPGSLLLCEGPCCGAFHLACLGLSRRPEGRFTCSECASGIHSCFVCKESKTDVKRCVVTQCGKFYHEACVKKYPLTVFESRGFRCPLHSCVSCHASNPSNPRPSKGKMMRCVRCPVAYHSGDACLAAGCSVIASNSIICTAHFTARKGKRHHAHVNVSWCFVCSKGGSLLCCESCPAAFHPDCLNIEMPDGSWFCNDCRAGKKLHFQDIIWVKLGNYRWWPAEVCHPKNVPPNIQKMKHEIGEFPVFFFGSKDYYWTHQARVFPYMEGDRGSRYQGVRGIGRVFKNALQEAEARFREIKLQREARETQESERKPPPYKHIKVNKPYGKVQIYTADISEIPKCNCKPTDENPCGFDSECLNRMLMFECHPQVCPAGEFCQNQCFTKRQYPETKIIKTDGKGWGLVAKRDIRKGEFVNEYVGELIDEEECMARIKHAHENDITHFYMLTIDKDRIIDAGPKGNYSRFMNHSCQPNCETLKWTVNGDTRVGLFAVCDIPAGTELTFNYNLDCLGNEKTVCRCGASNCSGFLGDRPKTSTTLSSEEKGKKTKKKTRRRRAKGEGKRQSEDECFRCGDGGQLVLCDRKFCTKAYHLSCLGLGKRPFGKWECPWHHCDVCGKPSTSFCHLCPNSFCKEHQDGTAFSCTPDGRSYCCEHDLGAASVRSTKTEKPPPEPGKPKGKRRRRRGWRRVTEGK
Env fusion inh = blocks HIV Env-driven cell-cell fusion | HeLa-JRFL Env/CEM21 cell fusion, luciferase | inhibition, % at 12.3 µM | 360,000 compounds, 1.1% hits;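 active = mean replicate inhibition score of at least 50 and every replicate individually at or above 50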
ALR H2O2 inh = inhibitors of human sulfhydryl oxidase ALR; P55789; purified ALR, DTT oxidation, H2O2 HRP-luminol luminescence; inhibition, % (no concentration beside the values); 290,000 compounds, 3.8% hits; AID 485317;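 active = mean replicate inhibition above about 79%, with every replicate also reaching it, limit read from the data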
F508del corr = correctors of CFTR F508del function in bronchial epithelial cells; CFBE cells, YFP halide quenching; stimulated with forskolin plus potentiator P3; % fluorescence drop versus neutral controls; activity (quench increase), % at 7.58 µM; 350,000 compounds, 0.36% hits; AID 720511;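 active = mean added fluorescence quench of at least 8% versus neutral control, with both replicates also reaching 8%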;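 note: cells transiently co-express mutant CFTR-F508del with the halide-sensitive YFP; corrector assay measuring rescue of mutant channel to the surface after 24 h compound exposure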
CASP6 VEID inh = caspase-6 (human) enzyme inhibition; P55212; 350,000 compounds, 0.53% hits; inhibition, % at 12.5 µM; purified caspase-6, Z-VEID-R110 cleavage fluorescence;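 active = mean inhibition across replicates at least about 35%, with every replicate also reaching that limit, limit read from the data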
Hits are given with their value; – = inactive; · = no result given; [ ] = another dose, or the depositor's remark.

SMILES | PglD DTNB | NSD2 inh | Env fusion inh | ALR H2O2 inh | F508del corr | CASP6 VEID inh
CC(C)NC(=O)N1Cc2cc(C(=O)NCC(F)(F)F)nc(-c3cccc(-c4cc5ccccc5o4)c3)c2[C@H]1CCO | · | · | · | · | – | –
COc1cc(C(=O)OCCc2cc3ccccc3c(=O)o2)cc(OC)c1OC | – | · | – | – | 11 | –
CC(CCN1CCC(CN2C(=S)NCC2Cc2ccccc2)CC1)c1ccccc1 (stereo unspecified) | – | · | 66 | · | – | –
COc1cc(Cn2c(-c3ccc(O)c(OC)c3)nc3ccccc32)ccc1O | · | – | – | 99 | – | –
O=C1CCC/C(=N/NC(=O)c2cc(NS(=O)(=O)c3cccs3)cc(NS(=O)(=O)c3cccs3)c2)C1 | · | – | – | – | – | –
CS(=O)(=O)N(CC(=O)NCc1ccc2c(c1)OCO2)c1ccc(Cl)cc1 | – | – | – | – | · | ·
CC[C@@]1(C(=O)OC)N[C@H](CN(C)C(=O)Nc2ccc(C)cc2)[C@@H]2C(=O)N(Cc3ccccc3)C(=O)[C@@H]21 | – | · | 66 | · | – | –
COc1ccc(CNC(=O)CN2CCN(c3ccccc3)CC2)cc1 | – | – | – | · | – | ·
N#C[C@H]1[C@H](c2ccccc2-c2ccccc2F)[C@@H](CO)N1C(=O)C1CC1 | · | · | · | · | – | –
C[C@@H]1CN([C@@H](C)CO)C(=O)Cc2cc(NC(=O)CCCCCC(=O)Nc3ccccc3N)ccc2O[C@H]1CN(C)S(=O)(=O)c1cccs1 | – | · | – | · | – | ·
O=C(O)CCc1nnc(SCC(=O)Nc2cccc(C(F)(F)F)c2)[nH]c1=O | · | – | – | 99.1 | · | ·
CCOc1cccc(CN2CCCC(C(=O)Nc3ccc(-c4ccn[nH]4)cc3)C2)c1O (stereo unspecified) | – | – | – | 80 | – | –
CC(Sc1nc2ccccc2s1)C(=O)N1CCOCC1 (stereo unspecified) | – | – | – | 99 | · | ·
COc1ccccc1-c1ccc2c(c1)[C@@H]1[C@@H](CCN1C(=O)c1ccc3c(c1)OCO3)[C@H](CO)N2 | – | · | · | · | – | ·
Cc1ccc2nc(-c3ccccn3)c(Nc3ccccc3C)n2c1 | – | – | – | 98 | – | –
CCCCCn1c(N2CCCC2)nc2c1c(=O)n(C)c(=O)n2C | – | – | – | 98 | – | –
COc1ccc(-c2cnc3c(c2)C(=O)N([C@@H](C)CO)C[C@H](C)[C@@H](CN(C)S(C)(=O)=O)O3)cc1 | – | · | – | · | – | –
O=C(CSc1n[nH]c(-c2cccs2)n1)N1CCCC1 | – | – | – | – | – | –
COc1ccc(NC(=O)CCCNC(=O)c2ccc(Cl)cc2)cc1OC | – | – | – | – | – | –
N#C/C(=C\c1ccc(F)c(F)c1)C(=O)NC1CCCCC1 | – | – | – | 98 | · | –
C[C@H]1CN([C@@H](C)CO)C(=O)Cc2cc(NC(=O)Nc3ccc4c(c3)OCO4)ccc2O[C@H]1CN(C)S(=O)(=O)c1cccs1 | – | · | 92[16.7 µM] | · | – | ·
Cc1ccc(C(=O)NC(=C(Cl)Cl)S(=O)(=O)c2ccc(C)cc2)cc1 | – | – | – | 99 | · | ·
Cc1nn(Cc2c(F)c(F)c(F)c(F)c2F)c(C)c1NC(=O)c1cccc(COc2ccc(Cl)cc2)c1 | – | – | 63 | – | · | ·
CC(=O)Nc1ccc(NC(=O)CSc2nnc(C)c(=O)[nH]2)cc1 | – | – | – | 98.3 | – | –
CCCCN1C(C)=CC(=C2C(=O)c3ccccc3C2=O)C=C1C | · | – | – | – | – | –
SMILES | PglD DTNB | NSD2 inh | Env fusion inh | ALR H2O2 inh | F508del corr | CASP6 VEID inh
COc1ccc(S(=O)(=O)n2ccc(-c3ccc(OCCN(C)c4ccccn4)cc3)n2)cc1 | – | – | 75 | – | · | ·
CC(=O)c1ccc(NC(=O)CSc2nnc(Cn3cnc4ccccc43)o2)cc1 | – | · | – | 97 | – | –
C[C@@H](NC(=O)C[C@@H]1CC[C@@H](NC(=O)CN2CCOCC2)[C@@H](CO)O1)c1ccccc1 | – | · | – | · | – | 62.8
COc1cc(/C=N/NC(=O)c2cc3ccccc3[nH]2)ccc1O | – | – | – | 100 | – | –
O=C(O)CCc1ccc(-c2ccc(Br)cc2)o1 | – | – | – | – | · | ·
CC(C)CNC(=O)C1(C)CCCCCN1C(=O)c1cc2ccccc2s1 (stereo unspecified) | – | – | – | · | – | –
O/N=C1\CCC\C1=C/c1ccco1 | – | – | · | – | · | ·
C/C=C/c1ccc([C@@H]2[C@@H](CO)N(C(=O)CN(C)C)C23CN(C(=O)C2CCC2)C3)cc1 | · | · | · | · | – | –
O=C1c2ccccc2C(=O)N1CCCCNc1ccccc1 | · | – | – | · | – | –
CCCC[C@H](CN(N=O)[C@@H](Cc1ccccc1)CN(C)N=O)N(CCc1ccccc1)N=O | – | · | 88 | – | – | –
Cn1c(Cc2cccc3ccccc23)nnc1SCC(=O)N1CCN(c2ccccc2)CC1 | – | – | 62.8 | – | · | –
CN(C)c1ccc(N=Nc2ccc3ncccc3c2)cc1 | – | – | – | · | – | –
O=C(O)CCCCCn1c(O)c(C=C2N=c3ccccc3=N2)sc1=S | · | – | – | – | · | –
Cc1ccc2[nH]cc(CCNC(=O)c3cccs3)c2c1 | – | – | – | 97.5 | – | –
CC1CCN(C(=O)c2cc3nc(-c4ccccc4)cc(-c4ccccc4)n3n2)CC1 | – | – | 76.8 | – | · | ·
Cc1ccc(S(=O)(=O)N(C)C[C@@H]2OCCCC[C@H](C)Oc3ccc(NC(=O)NC(C)C)cc3C(=O)N([C@H](C)CO)C[C@H]2C)cc1 | – | · | – | · | – | –
COc1ccc(C2=Nc3ccccc3N(C(=O)Cc3cc(OC)cc(OC)c3)C2C(=O)NC(C)(C)C)cc1 (stereo unspecified) | · | · | 55 | · | – | –
CC(=O)c1c(C)[nH]c(C(=O)OCc2nnc(-c3ccc([N+](=O)[O-])cc3)o2)c1C | – | – | · | – | 9.2 | –
COc1ccc(CNc2ccc(C)c(C)c2)cc1 | · | – | – | – | – | –
COc1ccc(NC(=O)c2cccnc2N2CCCC2)cc1 | – | – | · | 99.0 | – | –
C=CCOc1ccc(CNC(C)(C)CO)cc1OCC | – | – | · | – | · | ·
CC1(C)Nc2ccccc2N(Cc2ccc([N+](=O)[O-])cc2)C1=O | – | – | – | 96 | – | –
COC(=O)c1sc(-c2ccc(C(C)(C)C)cc2)cc1NC(=O)CSCC(=O)O | · | – | – | 98 | – | –
Oc1ccc(-c2nc3ncccn3c2Nc2ccc3c(c2)OCO3)cc1 | – | – | · | 99 | · | ·
O=C(C[C@H]1C[C@H]2c3cc(NC(=O)Nc4ccccc4)ccc3O[C@H]2[C@H](CO)O1)NCc1cccnc1 | – | · | – | · | – | ·
Cc1ccc(NC(=S)NNC(=O)c2c([N+](=O)[O-])c(C)nn2C)cc1 | – | – | – | – | · | ·
O=C(CSc1nnc(Nc2ccccc2)s1)Nc1ccc(S(=O)(=O)N2CCOCC2)cc1 | – | – | · | – | · | ·
COc1ccccc1CN(C)C(=O)C1COc2ccccc2O1 (stereo unspecified) | – | – | – | 100 | · | ·
